Data reported in ChEMBL document CHEMBL1961873, “Compounds: GSK PKIS; Assays: Nanosyn kinase panel” (2012).

Assays:
[1] = target: Sphingosine kinase 1 (Homo sapiens) (UniProt Q9NYA1); conditions: at 1 µM;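 further: mean SPHK1 inhibition value reported from the GSK PKIS kinase panel screen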
[2] = target: T1, Sphingosine kinase 2 (Homo sapiens) (UniProt Q9NRA0); conditions: at 0.1 µM
T1 sequence (whole entry): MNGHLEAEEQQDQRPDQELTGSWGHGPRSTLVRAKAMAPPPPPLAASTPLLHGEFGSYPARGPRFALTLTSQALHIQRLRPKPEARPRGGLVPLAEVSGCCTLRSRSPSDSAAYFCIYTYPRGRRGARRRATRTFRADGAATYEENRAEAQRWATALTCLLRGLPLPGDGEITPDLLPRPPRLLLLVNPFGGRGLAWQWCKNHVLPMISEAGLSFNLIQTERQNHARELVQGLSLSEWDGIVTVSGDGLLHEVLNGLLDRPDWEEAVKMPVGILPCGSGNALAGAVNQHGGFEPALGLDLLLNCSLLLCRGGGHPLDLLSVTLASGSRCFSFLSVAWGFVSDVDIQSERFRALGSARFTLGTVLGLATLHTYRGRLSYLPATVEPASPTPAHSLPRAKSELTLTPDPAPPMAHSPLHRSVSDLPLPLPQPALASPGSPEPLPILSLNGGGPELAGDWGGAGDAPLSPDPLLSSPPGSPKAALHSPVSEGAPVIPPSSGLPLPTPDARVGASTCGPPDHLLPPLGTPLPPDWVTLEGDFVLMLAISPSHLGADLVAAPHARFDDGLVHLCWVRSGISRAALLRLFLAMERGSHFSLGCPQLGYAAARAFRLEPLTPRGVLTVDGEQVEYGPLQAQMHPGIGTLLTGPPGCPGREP

[3] = target: T1, Sphingosine kinase 2 (Homo sapiens); conditions: at 1 µM
[4] = target: Casein kinase II subunit alpha (Homo sapiens) (UniProt P68400); conditions: at 0.1 µM
[5] = target: Casein kinase II subunit alpha (Homo sapiens) (UniProt P68400); conditions: at 1 µM
[6] = target: T2, Inhibitor of nuclear factor kappa-B kinase subunit alpha (Homo sapiens) (UniProt O15111); conditions: at 0.1 µM
T2 sequence (whole entry): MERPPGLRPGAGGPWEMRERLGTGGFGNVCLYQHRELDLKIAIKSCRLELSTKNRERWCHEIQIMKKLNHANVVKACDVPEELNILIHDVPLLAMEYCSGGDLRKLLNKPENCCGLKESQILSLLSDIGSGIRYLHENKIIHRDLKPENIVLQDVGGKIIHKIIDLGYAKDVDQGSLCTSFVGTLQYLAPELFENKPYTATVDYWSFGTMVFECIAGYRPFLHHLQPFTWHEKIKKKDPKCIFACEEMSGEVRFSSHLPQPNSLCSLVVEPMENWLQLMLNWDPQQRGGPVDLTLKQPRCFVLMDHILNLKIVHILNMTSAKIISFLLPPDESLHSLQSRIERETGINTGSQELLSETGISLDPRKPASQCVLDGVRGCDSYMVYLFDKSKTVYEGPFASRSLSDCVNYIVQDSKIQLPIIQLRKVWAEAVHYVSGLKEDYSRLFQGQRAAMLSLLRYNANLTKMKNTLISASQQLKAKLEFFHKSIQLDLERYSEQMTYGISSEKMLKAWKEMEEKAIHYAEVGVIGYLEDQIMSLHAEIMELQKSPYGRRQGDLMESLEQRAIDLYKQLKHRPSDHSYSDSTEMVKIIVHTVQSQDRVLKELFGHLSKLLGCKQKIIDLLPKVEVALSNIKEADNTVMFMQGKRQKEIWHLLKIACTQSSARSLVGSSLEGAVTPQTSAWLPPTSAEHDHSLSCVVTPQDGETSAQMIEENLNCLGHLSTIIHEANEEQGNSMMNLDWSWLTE

[7] = target: T2, Inhibitor of nuclear factor kappa-B kinase subunit alpha (Homo sapiens); conditions: at 1 µM
[8] = target: T3, Inhibitor of nuclear factor kappa-B kinase subunit beta (Homo sapiens) (UniProt O14920); conditions: at 0.1 µM
T3 sequence (whole entry): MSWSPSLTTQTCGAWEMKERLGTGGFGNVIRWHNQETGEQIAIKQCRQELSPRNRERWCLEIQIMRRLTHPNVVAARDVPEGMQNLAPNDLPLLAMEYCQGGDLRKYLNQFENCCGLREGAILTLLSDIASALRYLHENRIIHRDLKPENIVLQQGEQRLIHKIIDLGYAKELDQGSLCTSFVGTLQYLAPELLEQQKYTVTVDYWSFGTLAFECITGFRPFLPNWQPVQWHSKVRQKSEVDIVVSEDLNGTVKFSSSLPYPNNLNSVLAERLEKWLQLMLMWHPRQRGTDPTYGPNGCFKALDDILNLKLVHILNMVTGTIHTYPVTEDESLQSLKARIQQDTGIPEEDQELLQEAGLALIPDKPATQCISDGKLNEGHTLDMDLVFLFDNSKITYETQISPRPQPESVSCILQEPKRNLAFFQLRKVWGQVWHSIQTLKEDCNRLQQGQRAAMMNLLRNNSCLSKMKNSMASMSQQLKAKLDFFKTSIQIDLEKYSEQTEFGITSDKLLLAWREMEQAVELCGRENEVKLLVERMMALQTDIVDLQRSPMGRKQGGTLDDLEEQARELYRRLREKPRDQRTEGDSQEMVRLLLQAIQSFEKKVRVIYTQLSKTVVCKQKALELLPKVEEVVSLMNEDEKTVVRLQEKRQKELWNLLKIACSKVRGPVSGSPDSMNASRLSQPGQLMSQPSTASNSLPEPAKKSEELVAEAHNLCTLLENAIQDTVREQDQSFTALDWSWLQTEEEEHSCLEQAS

[9] = target: T3, Inhibitor of nuclear factor kappa-B kinase subunit beta (Homo sapiens); conditions: at 1 µM
[10] = target: T4, Inhibitor of nuclear factor kappa-B kinase subunit epsilon (Homo sapiens) (UniProt Q14164); conditions: at 0.1 µM
T4 sequence (whole entry): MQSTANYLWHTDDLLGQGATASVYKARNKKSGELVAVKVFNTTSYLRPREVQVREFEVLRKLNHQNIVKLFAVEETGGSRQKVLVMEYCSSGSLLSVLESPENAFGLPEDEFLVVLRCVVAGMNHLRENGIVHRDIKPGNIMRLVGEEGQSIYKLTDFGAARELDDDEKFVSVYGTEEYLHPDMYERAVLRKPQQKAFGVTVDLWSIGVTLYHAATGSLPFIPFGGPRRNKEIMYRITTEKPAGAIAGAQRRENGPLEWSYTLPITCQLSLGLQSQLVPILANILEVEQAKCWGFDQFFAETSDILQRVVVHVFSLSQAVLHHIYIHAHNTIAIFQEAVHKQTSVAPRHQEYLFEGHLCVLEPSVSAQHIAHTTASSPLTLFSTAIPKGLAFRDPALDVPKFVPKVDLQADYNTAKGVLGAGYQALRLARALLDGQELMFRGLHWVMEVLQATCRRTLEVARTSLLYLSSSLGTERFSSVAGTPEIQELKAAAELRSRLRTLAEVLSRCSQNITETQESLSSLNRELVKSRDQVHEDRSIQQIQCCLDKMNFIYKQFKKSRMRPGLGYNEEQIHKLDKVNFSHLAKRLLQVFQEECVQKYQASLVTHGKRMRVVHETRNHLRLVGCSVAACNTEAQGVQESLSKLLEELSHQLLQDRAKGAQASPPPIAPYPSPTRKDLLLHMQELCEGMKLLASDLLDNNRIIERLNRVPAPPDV

[11] = target: T4, Inhibitor of nuclear factor kappa-B kinase subunit epsilon (Homo sapiens); conditions: at 1 µM
[12] = target: T5, Serine/threonine-protein kinase Nek1 (Homo sapiens) (UniProt Q96PY6); conditions: at 0.1 µM
T5 sequence (whole entry): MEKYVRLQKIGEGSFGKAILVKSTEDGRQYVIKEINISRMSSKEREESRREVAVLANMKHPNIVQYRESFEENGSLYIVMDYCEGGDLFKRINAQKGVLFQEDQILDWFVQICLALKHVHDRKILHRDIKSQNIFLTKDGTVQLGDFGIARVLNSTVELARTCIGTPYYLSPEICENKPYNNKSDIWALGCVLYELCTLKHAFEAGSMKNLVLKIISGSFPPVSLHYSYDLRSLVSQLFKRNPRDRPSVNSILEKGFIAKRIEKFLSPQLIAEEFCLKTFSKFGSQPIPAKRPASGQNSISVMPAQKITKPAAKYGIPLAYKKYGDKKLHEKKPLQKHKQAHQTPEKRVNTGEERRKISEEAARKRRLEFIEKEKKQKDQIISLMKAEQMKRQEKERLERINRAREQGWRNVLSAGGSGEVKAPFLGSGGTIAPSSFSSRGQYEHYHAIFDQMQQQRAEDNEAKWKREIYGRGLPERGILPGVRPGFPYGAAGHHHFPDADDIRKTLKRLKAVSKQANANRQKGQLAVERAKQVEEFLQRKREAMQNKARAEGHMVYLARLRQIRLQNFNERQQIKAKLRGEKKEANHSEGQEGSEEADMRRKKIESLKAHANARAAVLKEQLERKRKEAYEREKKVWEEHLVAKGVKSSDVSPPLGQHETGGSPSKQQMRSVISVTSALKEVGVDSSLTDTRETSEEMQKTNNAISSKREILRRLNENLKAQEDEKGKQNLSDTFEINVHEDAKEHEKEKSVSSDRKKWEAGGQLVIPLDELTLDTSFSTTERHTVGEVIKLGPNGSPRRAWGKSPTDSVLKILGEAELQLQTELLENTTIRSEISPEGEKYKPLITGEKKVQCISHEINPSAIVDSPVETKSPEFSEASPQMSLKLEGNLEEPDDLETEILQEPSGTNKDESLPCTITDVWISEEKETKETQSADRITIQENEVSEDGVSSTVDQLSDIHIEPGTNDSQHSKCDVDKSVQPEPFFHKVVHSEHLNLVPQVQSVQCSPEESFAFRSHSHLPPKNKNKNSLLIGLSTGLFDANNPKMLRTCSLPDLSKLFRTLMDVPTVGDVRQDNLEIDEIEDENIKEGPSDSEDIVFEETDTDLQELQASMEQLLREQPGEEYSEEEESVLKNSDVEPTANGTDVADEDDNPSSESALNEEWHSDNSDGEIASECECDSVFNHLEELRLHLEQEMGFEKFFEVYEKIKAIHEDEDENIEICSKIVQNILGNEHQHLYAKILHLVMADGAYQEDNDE

[13] = target: T5, Serine/threonine-protein kinase Nek1 (Homo sapiens); conditions: at 1 µM
[14] = target: T6, Serine/threonine-protein kinase Nek2 (Homo sapiens) (UniProt P51955); conditions: at 0.1 µM
T6 sequence (whole entry): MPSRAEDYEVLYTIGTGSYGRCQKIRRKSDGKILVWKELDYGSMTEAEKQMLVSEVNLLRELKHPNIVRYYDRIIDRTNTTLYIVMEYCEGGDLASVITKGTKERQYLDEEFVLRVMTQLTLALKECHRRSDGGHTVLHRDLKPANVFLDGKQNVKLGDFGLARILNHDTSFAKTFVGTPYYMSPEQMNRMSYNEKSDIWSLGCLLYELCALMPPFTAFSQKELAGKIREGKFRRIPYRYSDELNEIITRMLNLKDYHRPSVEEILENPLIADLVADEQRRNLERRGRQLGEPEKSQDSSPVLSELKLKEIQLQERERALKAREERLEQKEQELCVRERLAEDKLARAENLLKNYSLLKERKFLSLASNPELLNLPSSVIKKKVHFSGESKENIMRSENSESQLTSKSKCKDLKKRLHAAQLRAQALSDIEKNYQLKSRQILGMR

[15] = target: T6, Serine/threonine-protein kinase Nek2 (Homo sapiens); conditions: at 1 µM
[16] = target: Serine/threonine-protein kinase Nek6 (Homo sapiens) (UniProt Q9HC98); conditions: at 0.1 µM
[17] = target: Serine/threonine-protein kinase Nek6 (Homo sapiens) (UniProt Q9HC98); conditions: at 1 µM
[18] = target: Serine/threonine-protein kinase Nek7 (Homo sapiens) (UniProt Q8TDX7); conditions: at 0.1 µM
[19] = target: Serine/threonine-protein kinase Nek7 (Homo sapiens) (UniProt Q8TDX7); conditions: at 1 µM
[20] = target: T7, Serine/threonine-protein kinase Nek9 (Homo sapiens) (UniProt Q8TD19); conditions: at 0.1 µM;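 further: reported value is the mean percent inhibition of NEK9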
T7 sequence (whole entry): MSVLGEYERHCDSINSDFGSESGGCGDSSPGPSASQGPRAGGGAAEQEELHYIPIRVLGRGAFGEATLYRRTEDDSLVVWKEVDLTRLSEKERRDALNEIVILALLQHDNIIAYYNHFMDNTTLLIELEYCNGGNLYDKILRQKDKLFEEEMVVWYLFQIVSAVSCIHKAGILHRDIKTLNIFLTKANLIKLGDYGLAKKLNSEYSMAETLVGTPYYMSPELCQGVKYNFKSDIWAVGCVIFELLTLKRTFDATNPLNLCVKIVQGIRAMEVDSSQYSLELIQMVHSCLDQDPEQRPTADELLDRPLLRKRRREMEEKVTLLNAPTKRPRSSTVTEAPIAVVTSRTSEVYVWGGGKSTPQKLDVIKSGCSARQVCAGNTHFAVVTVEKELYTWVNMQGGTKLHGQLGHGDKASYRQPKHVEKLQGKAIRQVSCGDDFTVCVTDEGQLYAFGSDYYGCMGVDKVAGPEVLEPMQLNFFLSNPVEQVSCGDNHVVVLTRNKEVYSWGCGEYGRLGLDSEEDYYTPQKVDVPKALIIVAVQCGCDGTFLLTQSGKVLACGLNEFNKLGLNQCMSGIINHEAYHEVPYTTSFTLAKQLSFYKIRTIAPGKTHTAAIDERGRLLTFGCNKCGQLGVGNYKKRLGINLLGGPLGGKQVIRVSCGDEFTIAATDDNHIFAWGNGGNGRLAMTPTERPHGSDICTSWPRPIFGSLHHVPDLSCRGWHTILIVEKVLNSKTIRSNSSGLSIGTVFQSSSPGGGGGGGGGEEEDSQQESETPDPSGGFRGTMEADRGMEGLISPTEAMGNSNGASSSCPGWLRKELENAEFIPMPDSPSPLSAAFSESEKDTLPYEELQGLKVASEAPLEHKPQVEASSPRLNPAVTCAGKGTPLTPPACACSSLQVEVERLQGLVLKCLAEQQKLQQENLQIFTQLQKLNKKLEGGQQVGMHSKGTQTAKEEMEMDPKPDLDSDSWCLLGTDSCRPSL

Serine/threonine-protein kinase Nek6 (Homo sapiens), sequence (Q9HC98 whole entry): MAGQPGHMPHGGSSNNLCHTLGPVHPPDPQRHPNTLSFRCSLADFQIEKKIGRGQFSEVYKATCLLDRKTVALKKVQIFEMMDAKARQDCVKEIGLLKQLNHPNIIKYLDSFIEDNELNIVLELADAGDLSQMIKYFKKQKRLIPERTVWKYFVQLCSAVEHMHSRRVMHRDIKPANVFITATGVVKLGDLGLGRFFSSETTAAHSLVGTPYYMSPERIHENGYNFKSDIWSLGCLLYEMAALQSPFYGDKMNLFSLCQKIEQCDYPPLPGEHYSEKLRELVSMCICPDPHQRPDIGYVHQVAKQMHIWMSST
Serine/threonine-protein kinase Nek7 (Homo sapiens), sequence (Q8TDX7 whole entry, looked up): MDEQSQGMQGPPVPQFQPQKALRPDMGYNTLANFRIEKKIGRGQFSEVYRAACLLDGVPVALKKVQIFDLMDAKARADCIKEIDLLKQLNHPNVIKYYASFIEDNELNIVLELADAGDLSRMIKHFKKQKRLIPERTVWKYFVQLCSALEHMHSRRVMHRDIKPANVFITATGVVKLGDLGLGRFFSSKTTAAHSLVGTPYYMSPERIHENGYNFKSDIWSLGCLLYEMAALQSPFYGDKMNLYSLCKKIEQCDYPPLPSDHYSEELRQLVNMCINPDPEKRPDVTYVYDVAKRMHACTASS
Casein kinase II subunit alpha (Homo sapiens), sequence (P68400 whole entry, looked up): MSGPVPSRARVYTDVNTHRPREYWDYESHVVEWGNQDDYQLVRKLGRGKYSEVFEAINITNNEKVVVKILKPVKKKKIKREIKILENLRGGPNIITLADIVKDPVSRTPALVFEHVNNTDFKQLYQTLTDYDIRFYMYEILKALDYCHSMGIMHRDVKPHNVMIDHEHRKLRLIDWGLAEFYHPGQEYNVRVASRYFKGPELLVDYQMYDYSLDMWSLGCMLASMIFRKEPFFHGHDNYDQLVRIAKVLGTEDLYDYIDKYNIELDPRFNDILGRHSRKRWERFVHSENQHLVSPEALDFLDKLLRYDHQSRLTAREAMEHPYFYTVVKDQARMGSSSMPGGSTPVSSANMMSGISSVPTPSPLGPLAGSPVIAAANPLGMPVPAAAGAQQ
Sphingosine kinase 1 (Homo sapiens), sequence (Q9NYA1 whole entry): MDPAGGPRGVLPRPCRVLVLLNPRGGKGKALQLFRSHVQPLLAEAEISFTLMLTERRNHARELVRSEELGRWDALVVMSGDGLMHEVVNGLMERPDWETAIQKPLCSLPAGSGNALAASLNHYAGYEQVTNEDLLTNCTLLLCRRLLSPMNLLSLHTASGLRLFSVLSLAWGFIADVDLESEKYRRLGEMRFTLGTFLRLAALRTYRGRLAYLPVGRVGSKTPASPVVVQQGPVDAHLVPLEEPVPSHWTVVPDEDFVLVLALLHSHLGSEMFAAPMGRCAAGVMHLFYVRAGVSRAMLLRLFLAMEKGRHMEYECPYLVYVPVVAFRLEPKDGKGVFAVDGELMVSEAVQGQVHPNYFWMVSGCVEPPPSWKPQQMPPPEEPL

## COc1cc2ncn(-c3cc(OCc4cccs4)c(C(N)=O)s3)c2cc1OC
[1]
  inhibition: -0.69%
[2]
  inhibition: 0.11%
[3]
  inhibition: -0.11%
[4]
  inhibition: 5.63%
[5]
  inhibition: 20.8%
[6]
  inhibition: 3.56%
[7]
  inhibition: 4.87%
[8]
  inhibition: 3.09%
[9]
  inhibition: 6.07%
[10]
  inhibition: 7.67%
[11]
  inhibition: 7.71%
[12]
  inhibition: 3.32%
[13]
  inhibition: 7.88%
[14]
  inhibition: 4.6%
[15]
  inhibition: 15.3%
[16]
  inhibition: 3.67%
[17]
  inhibition: 6.02%
[18]
  inhibition: 1.64%
[19]
  inhibition: 2.38%
[20]
  inhibition: 5.68%
